In PubChem BioAssay (Tox21):
Several values for one entry are separate records, joined by “and”; a condition that tells them apart may be missing. Equal entries are not always repeated. Inconclusive results are not listed. A call without a number means that no potency is given here. Some structures have more than one record in an assay (separate samples or runs), and their calls can disagree. Activity calls are given as the source filed them. Unless noted, the call rests on the fitted dose curve; in most records, active means well fitted curve in the direction sought with a large enough effect in the repeat runs; inconclusive means weak or mixed curves; inactive means no such curve, though single readings can be large; an effect the other way counts as inactive or inconclusive.

Experiments:
[1] = qHTS assay to identify small molecule antagonists of the glucocorticoid receptor (GR) signaling pathway - cell viability counter screen (AID 720693); further: nearly all actives have a fitted effect of over 55% in size
[2] = qHTS assay for identifying genotoxic compounds that show differential cytotoxicity against isogenic chicken DT40 cell lines with known DNA damage response pathways - wild type cell line (AID 743012); further: nearly all actives have a fitted effect of over 60% in size; further: potency means the concentration at half of the fitted maximal effect
Procedure, shortened: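 Viability by ATP luminescence (CellTiter-Glo, 30 min RT) after 40 h compound treatment at 37 C/5% CO2, using 300 parental DNA repair-proficient DT40 cells per well.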

[3] = qHTS assay for identifying genotoxic compounds that show differential cytotoxicity against isogenic chicken DT40 cell lines with known DNA damage response pathways - Rev3 mutant cell line (AID 743014); further: nearly all actives have a fitted effect of over 55% in size; further: potency means the concentration at half of the fitted maximal effect
[4] = qHTS assay for identifying genotoxic compounds that show differential cytotoxicity against isogenic chicken DT40 cell lines with known DNA damage response pathways - Rad54/Ku70 mutant cell line (AID 743015); further: nearly all actives have a fitted effect of over 60% in size; further: potency means the concentration at half of the fitted maximal effect
[5] = qHTS assay to identify small molecule antagonists of the androgen receptor (AR) signaling pathway - cell viability counter screen (AID 743033; further: nearly all actives have a fitted effect of over 45% in size)
[6] = qHTS assay to identify small molecule antagonists of the androgen receptor (AR) signaling pathway using the MDA cell line - cell viability counter screen (AID 743041; further: nearly all actives have a fitted effect of over 45% in size)
Procedure, shortened: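 qHTS viability read-out; MDA-kb2 AR-luc; R1881-stimulated; 16 h exposure at 37C, 0% CO2; CellTiter-Fluor, 30 min; fluorescence intensity.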

[7] = qHTS assay to identify small molecule antagonists of the thyroid receptor (TR) signaling pathway - cell viability counter screen (AID 743064); further: nearly all actives have a fitted effect of over 50% in size; further: potency means the concentration at half of the fitted maximal effect
Procedure, shortened: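 In rat pituitary GH3.TRE-Luc reporter cells co-exposed to compound and 1 nM T3 for 23.5 h, cytotoxicity was assessed with CellTiter-Fluor in the same wells, read by fluorescence.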

[8] = qHTS assay to identify small molecule antagonists of the thyroid receptor (TR) signaling pathway (AID 743065); further: nearly all actives have a fitted effect of over 55% in size; further: potency means the concentration at half of the fitted maximal effect
Procedure, shortened: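 GH3.TRE-Luc rat pituitary cells carrying two TR response elements driving luciferase were plated for 4 h, given compound plus 1 nM T3 (final), and incubated 23.5 h at 37 C. ONE-Glo luminescence measured reporter inhibition; CellTiter-Fluor fluorescence tracked cytotoxicity.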

[9] = tested on: thyroid hormone receptor (rat, GH3 cells); assay: qHTS assay to identify small molecule agonists of the thyroid receptor (TR) signaling pathway (AID 743066; calls by dose curve; further: potency means the concentration at half of the fitted maximal effect)
[10] = biological target: Estrogen receptor (Homo sapiens) (UniProt P03372); assay: qHTS assay to identify small molecule antagonists of the estrogen receptor alpha (ER-alpha) signaling pathway (AID 743069; active means well fitted curve in the direction sought with a large enough effect in the signal ratio in the repeat runs, not every such curve was filed as active; the % refers to the signal ratio)
Procedure, shortened: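 Screening used a UAS-driven beta-lactamase reporter integrated into HEK293 cells expressing ER-alpha, stimulated with 17beta-estradiol alongside test compounds over 18 hr at 37C; signal came from LiveBLAzer B/G FRET fluorescence.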

[11] = qHTS assay to identify small molecule antagonists of the estrogen receptor alpha (ER-alpha) signaling pathway - cell viability counter screen (AID 743074; calls by dose curve; further: nearly all actives have a fitted effect of over 45% in size)
[12] = biological target: Estrogen receptor (Homo sapiens) (UniProt P03372); assay: qHTS assay to identify small molecule agonists of the estrogen receptor alpha (ER-alpha) signaling pathway (AID 743075; calls by dose curve)
[13] = biological target: Estrogen receptor (Homo sapiens) (UniProt P03372); assay: qHTS assay to identify small molecule agonists of the estrogen receptor alpha (ER-alpha) signaling pathway using the BG1 cell line (AID 743079); further: nearly all actives have a fitted effect of over 20% in size; further: potency means the concentration at half of the fitted maximal effect
[14] = qHTS assay to identify small molecule antagonists of the estrogen receptor alpha (ER-alpha) signaling pathway using the BG1 cell line (AID 743080; calls by dose curve;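 further: BG1 cells stimulated with 17beta-estradiol alongside compound; nearly all actives have a fitted effect of over 25% in size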); conditions: BG1Luc4E2 ERE-luciferase antagonist mode, luminescence; activity change, negative = inhibition: at 70.3 µM (top of the series)
Procedure, shortened: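 BG1-Luc-4E2 cells (endogenous full-length ER-alpha, 4xERE luciferase) hormone-starved 5 days in charcoal-stripped FBS, plated 4,000/well for 24 h, then compound plus 17beta-estradiol for 21.5 h at 37 C; ONE-Glo luminescence read.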

[15] = qHTS assay to identify small molecule antagonists of the estrogen receptor alpha (ER-alpha) signaling pathway using the BG1 cell line - cell viability counter screen (AID 743081);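 further: compound given together with 17beta-estradiol as the ER stimulus; nearly all actives have a fitted effect of over 45% in size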
Aromatase (Homo sapiens) = Aromatase (Homo sapiens) (UniProt P11511); assay: qHTS assay to identify aromatase inhibitors (AID 743083); further: nearly all actives have a fitted effect of over 55% in size; further: potency means the concentration at half of the fitted maximal effect
[16] = biological target: Androgen receptor (Homo sapiens) (UniProt P10275); assay: qHTS assay to identify small molecule antagonists of the androgen receptor (AR) signaling pathway (AID 743035; active means well fitted inhibition curve with a large enough effect in the signal ratio in the repeat runs, not every such curve was filed as active; the % refers to the signal ratio; further: potency means the concentration at half of the fitted maximal effect)
Procedure, shortened: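 Antagonist mode: AR-bla HEK293 cells co-treated with test compounds and agonist R1881 for 16 h at 37C, 5% CO2. Beta-lactamase activity read as FRET fluorescence after 2 h room-temperature substrate loading.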

[17] = biological target: Androgen receptor (Homo sapiens) (UniProt P10275); assay: qHTS assay to identify small molecule agonists of the androgen receptor (AR) signaling pathway (AID 743036; active means well fitted activation curve with a large enough effect in the signal ratio in the repeat runs, with a control signal flat, not every such curve was filed as active; the % refers to the signal ratio)
Procedure, shortened: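 Cell-based FRET reporter assay: HEK293 line with a UAS-beta-lactamase construct, compounds added in DMSO, 16 h exposure at 37C, then 2 h substrate step at room temperature and fluorescence intensity read.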

[18] = biological target: Androgen receptor (Homo sapiens) (UniProt P10275); assay: qHTS assay to identify small molecule agonists of the androgen receptor (AR) signaling pathway using the MDA cell line (AID 743040; further: nearly all actives have a fitted effect of over 20% in size)
Procedure, shortened: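 Agonist activity is measured as luciferase luminescence in human MDA-kb2 cells whose MMTV reporter responds to both AR and GR. Compounds in DMSO incubate 16 h at 37C, 0% CO2, and ONE-Glo is read after 30 min.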

[19] = biological target: Androgen receptor (Homo sapiens) (UniProt P10275); assay: qHTS assay to identify small molecule antagonists of the androgen receptor (AR) signaling pathway using the MDA cell line (AID 743042; further: nearly all actives have a fitted effect of over 55% in size)
Procedure, shortened: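 MDA-kb2 cells (human breast carcinoma, stably carrying an MMTV-luciferase reporter responsive to AR and GR) were plated at 3,000 cells/well and preincubated 5 hr at 37C, then given compound plus R1881 agonist for 16 h. ONE-Glo luminescence was read.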

Androgen receptor (Homo sapiens), sequence (P10275 whole entry, looked up): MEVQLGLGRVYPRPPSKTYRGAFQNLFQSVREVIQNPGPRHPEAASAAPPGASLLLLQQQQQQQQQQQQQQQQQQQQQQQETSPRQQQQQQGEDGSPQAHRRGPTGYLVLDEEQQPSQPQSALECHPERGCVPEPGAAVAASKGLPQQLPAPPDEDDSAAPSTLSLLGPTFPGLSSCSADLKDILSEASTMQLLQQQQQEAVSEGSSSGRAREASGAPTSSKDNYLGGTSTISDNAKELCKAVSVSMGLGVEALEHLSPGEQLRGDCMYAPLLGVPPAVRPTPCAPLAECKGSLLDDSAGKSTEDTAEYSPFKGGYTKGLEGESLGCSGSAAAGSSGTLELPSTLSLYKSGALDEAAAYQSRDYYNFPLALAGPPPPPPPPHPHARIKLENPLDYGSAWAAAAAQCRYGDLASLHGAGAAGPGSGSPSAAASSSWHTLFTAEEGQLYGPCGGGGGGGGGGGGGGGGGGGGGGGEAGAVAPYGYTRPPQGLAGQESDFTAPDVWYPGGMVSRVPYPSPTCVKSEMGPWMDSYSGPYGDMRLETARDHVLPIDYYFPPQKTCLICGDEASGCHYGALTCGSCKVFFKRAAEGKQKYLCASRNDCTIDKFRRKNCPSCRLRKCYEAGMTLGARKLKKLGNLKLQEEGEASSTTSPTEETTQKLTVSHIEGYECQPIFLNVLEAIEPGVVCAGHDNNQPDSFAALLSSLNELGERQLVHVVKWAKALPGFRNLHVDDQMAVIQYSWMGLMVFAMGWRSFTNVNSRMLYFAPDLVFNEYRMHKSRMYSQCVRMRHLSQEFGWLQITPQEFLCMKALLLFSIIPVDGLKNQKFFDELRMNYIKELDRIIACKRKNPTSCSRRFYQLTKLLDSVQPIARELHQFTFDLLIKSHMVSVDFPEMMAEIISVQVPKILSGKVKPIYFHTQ
Estrogen receptor (Homo sapiens), sequence (P03372 whole entry, looked up): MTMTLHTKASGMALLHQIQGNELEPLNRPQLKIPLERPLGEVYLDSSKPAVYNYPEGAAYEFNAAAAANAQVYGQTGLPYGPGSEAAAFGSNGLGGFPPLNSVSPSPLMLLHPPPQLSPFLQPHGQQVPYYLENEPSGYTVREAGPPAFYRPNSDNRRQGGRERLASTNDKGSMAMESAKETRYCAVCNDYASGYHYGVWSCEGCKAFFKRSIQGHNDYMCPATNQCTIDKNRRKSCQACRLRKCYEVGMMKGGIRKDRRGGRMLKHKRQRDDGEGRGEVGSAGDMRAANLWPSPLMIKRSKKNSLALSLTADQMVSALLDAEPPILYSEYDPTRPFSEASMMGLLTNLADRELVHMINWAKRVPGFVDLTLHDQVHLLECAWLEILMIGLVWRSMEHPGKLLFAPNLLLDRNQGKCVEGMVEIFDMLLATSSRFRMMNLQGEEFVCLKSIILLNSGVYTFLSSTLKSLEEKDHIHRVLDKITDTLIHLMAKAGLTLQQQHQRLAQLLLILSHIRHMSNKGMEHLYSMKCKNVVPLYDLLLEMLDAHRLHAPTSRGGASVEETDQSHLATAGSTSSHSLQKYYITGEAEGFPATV
Aromatase (Homo sapiens), sequence (P11511 whole entry, looked up): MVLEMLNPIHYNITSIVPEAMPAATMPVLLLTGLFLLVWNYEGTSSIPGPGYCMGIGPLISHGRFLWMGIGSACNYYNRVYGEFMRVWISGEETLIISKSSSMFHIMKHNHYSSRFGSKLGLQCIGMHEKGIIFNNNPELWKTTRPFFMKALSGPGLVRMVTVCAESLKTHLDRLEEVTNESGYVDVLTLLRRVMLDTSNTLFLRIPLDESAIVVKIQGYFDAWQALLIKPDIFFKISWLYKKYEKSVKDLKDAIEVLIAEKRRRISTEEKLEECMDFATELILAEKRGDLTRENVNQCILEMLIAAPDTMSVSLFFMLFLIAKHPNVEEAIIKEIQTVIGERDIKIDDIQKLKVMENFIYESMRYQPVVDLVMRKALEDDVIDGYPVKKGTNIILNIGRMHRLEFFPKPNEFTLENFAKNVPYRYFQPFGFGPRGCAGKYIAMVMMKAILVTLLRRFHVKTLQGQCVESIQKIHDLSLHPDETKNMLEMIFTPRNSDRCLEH

SMILES | Potency [1] | Potency [2] | Potency [3] | Potency [4] | Potency [5] | Potency [6] | Potency [7] | Potency [8] | Potency [9] | Potency [10] | Potency [11] | Potency [12] | Potency [13] | Potency [14] | Potency [15] | Potency (Aromatase (Homo sapiens)) | Potency [16] | outcome [17] | outcome [18] | Potency [19]
NS(=O)(=O)c1cc2c(cc1Cl)NCNS2(=O)=O | inactive | inactive | inactive | inactive | inactive | inactive | inactive | inactive | inactive | inactive | inactive | inactive | inactive | inactive | inactive | inactive | – | – | – | –
NC(CO)(CO)CO | inactive | inactive | inactive | inactive | inactive | – | inactive | inactive | inactive and 9.69 µM (active) | inactive | inactive | inactive | inactive | inactive | inactive | inactive | – | – | – | –
O=C1c2c(O)cccc2Cc2cccc(O)c21 | inactive | inactive | inactive | inactive | inactive | – | inactive | inactive | inactive | – | inactive | – | – | – | inactive | inactive | – | – | – | –
CC12CCC(CC1)C(C)(C)O2 | inactive | inactive | inactive | inactive | inactive | – | inactive | inactive | inactive | inactive | inactive | inactive | inactive | inactive | inactive | inactive | – | – | – | –
F[B-](F)(F)F | inactive | inactive | inactive | inactive | inactive | – | inactive | inactive | inactive | – | inactive | – | – | – | inactive | inactive | – | – | – | –
CCCCCCCC(=O)OCC(COC(=O)CCCCCCC)OC(=O)CCCCCCC | inactive | inactive | inactive | inactive | inactive | – | inactive | inactive | inactive | inactive | inactive | inactive | inactive | inactive | inactive | inactive | – | – | – | –
CCCCC1(COC(=O)CCC(=O)O)C(=O)N(c2ccccc2)N(c2ccccc2)C1=O | inactive | inactive | inactive | inactive | inactive | inactive | inactive | inactive | inactive | inactive | inactive | inactive | inactive | inactive | inactive | inactive | inactive | inactive | inactive | inactive
C[C@](N)(Cc1ccc(O)c(O)c1)C(=O)O | inactive | inactive | inactive and 61.6 µM (active) and 60.9 µM (active) | inactive and 60.9 µM (active) | inactive | inactive | inactive | – | inactive | – | inactive | – | – | – | inactive | inactive | – | – | – | –
Cc1ncc([N+](=O)[O-])n1C | inactive | inactive | inactive | inactive | inactive | – | inactive | inactive | inactive | inactive | inactive | inactive | inactive | inactive | inactive | inactive | – | – | – | –
Nc1c2c(nc3ccccc13)CCCC2 | inactive | inactive and 27.3 µM (active) | inactive and 27.3 µM (active) | inactive and 19.3 µM (active) | inactive | – | inactive | inactive | inactive | inactive | inactive | inactive | inactive and 24.3 µM (active) | – | inactive | inactive | – | – | – | –
CCCCCCc1ccc(O)cc1O | inactive | 48.6 µM (active) | 54.6 µM (active) and 38.6 µM (active) | 21.7 µM (active) | inactive | inactive | 54.6 µM (active) and 54.5 µM (active) | 61.3 µM (active) | inactive | – | inactive | – | – | – | inactive | inactive and 61.1 µM (active) | inactive and 43.8 µM (active) and 43.6 µM (active) | inactive | inactive | inactive
Nc1ccc(S(N)(=O)=O)cc1 | inactive | inactive | 68.9 µM (active) and inactive | inactive and 61.4 µM (active) | inactive | inactive | inactive | inactive | inactive and 9.74 µM (active) | – | inactive | – | – | – | inactive | inactive | – | – | – | –
CC1(C)S[C@@H]2[C@H](NC(=O)[C@H](N)c3ccccc3)C(=O)N2[C@H]1C(=O)O | inactive | inactive | inactive | inactive | inactive | inactive | – | – | – | – | inactive | – | – | – | inactive | inactive | – | – | – | –
